Among the data in PubChem BioAssay (NCI) are growth values, retold here.

Among the test systems are NCI-H23 lung; NCI-H226 lung; NCI-H322M lung; HOP-62 NSCLC; NCI-H460 lung; HOP-92 NSCLC; NCI-H522 lung; A549/ATCC NSCLC; 786-0 renal; COLO 205 colon; DU-145 prostate; K-562 leukemia; MALME-3M melanoma; MDA-MB-231 breast; RXF 393 renal; SF-268 CNS; SF-295 CNS; SF-539 CNS; UACC-257 melanoma; M14 melanoma.
Assay in all cases: NCI-60 one-dose screen, 48 h (100 = growth as untreated, 0 = no growth, -100 = all killed)
Conditions in all cases: 10 µM unless noted

Each structure is given as a SMILES string. The panel holds about 83,000 compounds, 20% with a hit somewhere; the sample as a whole holds those more often.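 In brief: 96-well plates, 48 h treatment, single concentration, percent growth endpoint.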 Unmarked numbers belong to inactive results. Active and inactive are the calls of the source. The calls were made as follows: active = growth percent below 10; inactive = the rest.

Regarding `C/C(Cc1ccc(Cl)cc1)=C(\c1ccc(OCCN2CCOCC2)cc1)c1ccc(OC(=O)Cc2ccccc2)cc1`, the growth was 92.9% in the experiment with NCI-H23 lung; 101% in the experiment on NCI-H226 lung; 83% with NCI-H322M lung; 102% with HOP-62 NSCLC; 95.8% in the experiment on NCI-H460 lung; 77.2% with HOP-92 NSCLC. The growth with NCI-H522 lung is 69.7%; in the experiment on A549/ATCC NSCLC it was 78.9%; with 786-0 renal, 92.6%; in the experiment with COLO 205 colon, 99.8%; in the experiment with DU-145 prostate, 107%; with K-562 leukemia, 79.5%. Also, the growth in the experiment on MALME-3M melanoma is 99%; with MDA-MB-231 breast it was 96.5%; in the experiment on RXF 393 renal it was 94.7%; in the experiment on SF-268 CNS it was 95.6%; in the experiment on SF-295 CNS it was 99.9%; in the experiment on SF-539 CNS, 108%. For the same molecule, the growth is 86.1% with UACC-257 melanoma and 89.4% in the experiment with M14 melanoma.
Turning to `CCCC(C)C1(CC)C(=O)NC(=O)N(C)C1=O` (stereo not given), the growth in the experiment with NCI-H23 lung is 100%; in the experiment on NCI-H226 lung, 85.5%; in the experiment with NCI-H322M lung it was 100%; in the experiment with HOP-62 NSCLC, 85.1%; in the experiment with NCI-H460 lung it was 106%; in the experiment on HOP-92 NSCLC, 92%. The growth with NCI-H522 lung was 80.7%; with A549/ATCC NSCLC it was 79.1%; in the experiment on 786-0 renal, 94.3%; with COLO 205 colon it was 99.6%; with DU-145 prostate, 107%; in the experiment with K-562 leukemia it was 102%. For the same molecule, the growth is 90.1% with MALME-3M melanoma; 107% in the experiment on MDA-MB-231 breast; 119% in the experiment with RXF 393 renal; 100% with SF-268 CNS; 102% in the experiment on SF-295 CNS; 96.4% with SF-539 CNS. For the same molecule, the growth in the experiment on UACC-257 melanoma is 83.6%; with M14 melanoma, 101%.
Consider `O=C1NC(=O)C(=Cc2cn(C(=O)c3ccccc3)c3ccccc23)C(=O)N1`, for which the growth with NCI-H23 lung was 98%; in the experiment on NCI-H226 lung it was 92.3%; in the experiment on NCI-H322M lung, 95.5%; in the experiment with HOP-62 NSCLC, 93.4%; in the experiment with NCI-H460 lung, 97.6%; in the experiment with HOP-92 NSCLC, 71.8%. The growth with NCI-H522 lung was 85.8%; in the experiment on A549/ATCC NSCLC, 101%; in the experiment on 786-0 renal, 101%; in the experiment with COLO 205 colon, 113%; with DU-145 prostate, 113%; in the experiment with K-562 leukemia it was 141%. Further, the growth in the experiment with MALME-3M melanoma is 90.5%; with MDA-MB-231 breast, 88.9%; with RXF 393 renal, 45%; in the experiment on SF-268 CNS, 102%; with SF-295 CNS, 116%; in the experiment with SF-539 CNS, 87.6%. Moreover, the growth in the experiment with UACC-257 melanoma is 87%; in the experiment with M14 melanoma, 95.3%.
`CC[C@H](C)[C@H](NC(=O)c1nccn1C)C(=O)N(C)[C@H](C[C@@H](OC(C)=O)c1nc(C(=O)N[C@@H](Cc2ccccc2)C[C@H](C)C(=O)OC)cs1)C(C)C`: the growth in the experiment on NCI-H23 lung is 29.8%; in the experiment on NCI-H226 lung, 37.1%; in the experiment with NCI-H322M lung, 43.9%; in the experiment with HOP-62 NSCLC, 16.6%; in the experiment with NCI-H460 lung, 9.82% (active); in the experiment with HOP-92 NSCLC it was 29.9%. Moreover, the growth is -26.7% (active) in the experiment with NCI-H522 lung; 25.2% in the experiment on A549/ATCC NSCLC; 30.8% in the experiment with 786-0 renal; -12.8% (active) in the experiment with COLO 205 colon; 4.69% (active) in the experiment with DU-145 prostate; 6.34% (active) with K-562 leukemia. Besides, the growth is 71.6% in the experiment with MALME-3M melanoma; -5.75% (active) in the experiment with MDA-MB-231 breast; -0.416% (active) in the experiment with RXF 393 renal; 25.6% with SF-268 CNS; 4.7% (active) in the experiment with SF-295 CNS; -31.7% (active) in the experiment with SF-539 CNS. Besides, the growth was 54.2% in the experiment with UACC-257 melanoma and 3.12% (active) in the experiment with M14 melanoma.
Regarding `CCCCCCCCCCCCCCCCCCOc1ccccc1COP(=O)(O)OOCC[N+](C)(C)C`, the growth in the experiment with NCI-H23 lung was 1.55% (active); in the experiment on NCI-H226 lung, 42%; in the experiment on NCI-H322M lung, 87.6%; in the experiment with HOP-62 NSCLC, 3.04% (active); with NCI-H460 lung, 37.1%; in the experiment on HOP-92 NSCLC it was -27.7% (active). Besides, the growth was 21% in the experiment on NCI-H522 lung; 35.1% in the experiment on A549/ATCC NSCLC; 9.57% (active) with 786-0 renal; -30.3% (active) in the experiment on COLO 205 colon; 9.26% (active) in the experiment on DU-145 prostate; 1.4% (active) with K-562 leukemia. The growth in the experiment on MALME-3M melanoma was -12.3% (active); with MDA-MB-231 breast, -40.7% (active); in the experiment with RXF 393 renal, -64.7% (active); with SF-268 CNS, 10.6%; in the experiment on SF-295 CNS it was 27.2%; with SF-539 CNS it was 7.74% (active). In addition, the results for the growth in the experiment on UACC-257 melanoma and in the experiment on M14 melanoma were 11.5% and -29.1% (active), respectively.
`C=CCn1cc(C=C2C(=O)N(C)C(=O)N(C)C2=O)c2ccccc21`: the growth was 84.4% with NCI-H23 lung; -47.6% (active) with NCI-H226 lung; 87.8% in the experiment on NCI-H322M lung; 97% in the experiment with HOP-62 NSCLC; 56% in the experiment with NCI-H460 lung; 91.2% in the experiment with HOP-92 NSCLC. The growth in the experiment on NCI-H522 lung is 105%; in the experiment on A549/ATCC NSCLC, 107%; in the experiment with 786-0 renal, 101%; with COLO 205 colon, 116%; in the experiment with DU-145 prostate, 108%; in the experiment with K-562 leukemia it was 108%. The growth in the experiment on MALME-3M melanoma is 97.4%; in the experiment with MDA-MB-231 breast, 88.4%; in the experiment on RXF 393 renal it was 89.9%; in the experiment on SF-268 CNS it was 97.8%; in the experiment with SF-295 CNS it was 66.4%; in the experiment with SF-539 CNS, 102%. For the same molecule, the growth in the experiment with UACC-257 melanoma is 94.4%; in the experiment on M14 melanoma it was 88.9%.
Take `CC(=O)O[C@H](C[C@H](C(C)C)N(C)C(=O)[C@@H](NC(=O)[C@H]1CCCCN1C)C(C)C)c1cccc(C(=O)N[C@@H](Cc2ccccc2)C[C@H](C)C(=O)O)n1`: the growth was 32.6% in the experiment on NCI-H23 lung; 61.6% in the experiment on NCI-H226 lung; 40.7% in the experiment with NCI-H322M lung; 23% in the experiment on HOP-62 NSCLC; 4.27% (active) with NCI-H460 lung; 54.5% in the experiment with HOP-92 NSCLC. The growth in the experiment with NCI-H522 lung was -12.7% (active); with A549/ATCC NSCLC, 8.55% (active); with 786-0 renal, 13.6%; with COLO 205 colon, -64% (active); in the experiment with DU-145 prostate, 0.44% (active); with K-562 leukemia, 7.66% (active). Besides, the growth with MALME-3M melanoma was 74.3%; with MDA-MB-231 breast, 11.8%; in the experiment with RXF 393 renal, 34.5%; in the experiment with SF-268 CNS it was 23.1%; with SF-295 CNS, 5.65% (active); in the experiment on SF-539 CNS it was -2.97% (active). For the same molecule, the growth with UACC-257 melanoma was 48.4%; with M14 melanoma, 1.68% (active).
